Measurements published in ChEMBL document CHEMBL1961873, “Compounds: GSK PKIS; Assays: Nanosyn kinase panel” (2012).

Biological target: Dual specificity protein kinase CLK3 (Homo sapiens) (UniProt P49761);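 further: each value is the mean inhibition of CLK3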
Settings: at 1 µM

Chain of Dual specificity protein kinase CLK3 (Homo sapiens) (P49761 whole entry, looked up): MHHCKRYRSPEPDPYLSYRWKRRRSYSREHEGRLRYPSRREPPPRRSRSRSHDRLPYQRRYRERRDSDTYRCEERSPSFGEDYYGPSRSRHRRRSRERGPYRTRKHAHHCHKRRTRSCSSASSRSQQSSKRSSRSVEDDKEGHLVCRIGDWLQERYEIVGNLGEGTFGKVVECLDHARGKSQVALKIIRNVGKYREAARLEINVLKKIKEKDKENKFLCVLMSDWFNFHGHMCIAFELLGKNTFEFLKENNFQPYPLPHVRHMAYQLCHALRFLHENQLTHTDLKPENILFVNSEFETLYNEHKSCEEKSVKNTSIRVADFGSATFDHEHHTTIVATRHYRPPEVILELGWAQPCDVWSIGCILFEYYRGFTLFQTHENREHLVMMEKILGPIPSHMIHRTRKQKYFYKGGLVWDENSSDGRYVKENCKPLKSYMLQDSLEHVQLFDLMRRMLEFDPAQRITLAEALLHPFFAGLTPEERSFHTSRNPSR

Structure (SMILES)	inhibition
NC(=O)c1cc(-c2ccc(F)cc2)cc(-c2ccncc2)c1N	0.95%
O=C(NCC1CC1)c1ccc(-c2cccc(C(=O)NC3CC3)c2)cc1	2.44%
COc1ccc2ncn(-c3cc(O[C@H](C)c4ccccc4Cl)c(C(N)=O)s3)c2c1	-2.47%
O=C1Nc2ccc(I)cc2C1=Cc1cc(Br)c(O)c(Br)c1	-0.23%
Fc1ccc(-c2ncn(CCCN3CCOCC3)c2-c2ccncc2)cc1	0.51%
COc1ccc2cc(-c3c(-c4ccncc4)nc(-c4ccc([S+](C)[O-])cc4C)n3C)ccc2c1 (stereo not given)	2.67%
COC(=O)Nc1nc2ccc(Sc3ccc(NC(=O)Nc4cc(C(F)(F)F)ccc4F)cc3)cc2[nH]1	2.87%
CN(C)CCCNc1nccc(-c2c(-c3ccc(F)cc3)nn3cc(C(F)(F)F)ccc23)n1	-2.17%
CCS(=O)(=O)c1ccc(OC)c(Nc2ncc(-c3ccccc3Cl)o2)c1	8.78%
Fc1ccc(-c2c(-c3ccncc3)nc3n2CCS3)cc1	-1.56%
CCN(CC)Cc1ccc(Nc2nccc(-c3cnn4ncccc34)n2)cc1	5.2%
COc1cc2ncn(-c3cc(OCCc4ccccc4)c(C(N)=O)s3)c2cc1OC	3.27%
Cc1ccc(NC(=O)c2ccoc2)cc1-c1ccc(C(=O)NCC2CC2)cc1	0.49%
NS(=O)(=O)c1ccc(N/N=C2\C(=O)Nc3ccc(C(=O)NCCCn4ccnc4)cc32)cc1	8.02%
NCc1ccc(-n2c(-c3nonc3N)nc3cnccc32)cc1	3.13%
COc1cccc(-n2cnc3c(N/N=C/c4ccncc4)ncnc32)c1	-2.92%
C[C@@H](Oc1cc(-n2cnc3ccc(OC4CCN(C)CC4)cc32)sc1C(N)=O)c1ccccc1Cl	-2.38%

Biological target: Dual specificity tyrosine-phosphorylation-regulated kinase 1A (Homo sapiens) (UniProt Q13627)
Settings: at 0.1 µM

Structure (SMILES)	inhibition
CS(=O)(=O)CCNCc1cc(-c2cc3c(Nc4ccc(OCc5cccc(F)c5)c(Cl)c4)ncnc3s2)cs1	2.31%
CCC(=O)Nc1ccc(C)c(-c2ccc(C(=O)NCC3CC3)cc2)c1	1.98%
COc1cc(Nc2ncc3c(C)nc(-c4cccc(C(F)(F)F)c4)n3n2)cc(OC)c1OC	4.11%
Fc1ccc(-c2nc3n(c2-c2ccncc2)CCS3)cc1	0.54%
NC(=O)c1cc(-c2ccncc2)cc(-c2ccccc2)c1N	6.65%
CCc1nccc2c1nc(-c1nonc1N)n2CC	2.9%
CN(C)c1ccc2c(c1)/C(=C/Nc1ccc(S(N)(=O)=O)cc1)C(=O)N2	7.43%
CS(=O)(=O)CCNCc1ccc(-c2ccc3ncnc(Nc4ccc(OCc5ccccc5)c(Br)c4)c3c2)o1	-3.54%
Cc1nnc(-c2ccc(C)c(-c3ccc(C(=O)NCc4ccc(Cl)cc4)cc3)c2)o1	0.32%
Cc1ccc(C(=O)NC2CCC2)cc1-c1ccc(C(=O)NCC2CC2)cc1	2.74%
Clc1ccc(CNc2nccc(-c3cnn4ncccc34)n2)cc1	16%
c1ccc(-c2n[nH]cc2-c2ccnc(-c3ccc(OCCN4CCOCC4)cc3)c2)nc1	4.43%
CCS(=O)(=O)c1ccc(OC)c(Nc2ncc(-c3cccc(-c4ccccc4F)c3)o2)c1	3.84%
COc1cc2ncn(-c3cc(OCc4cccs4)c(C(N)=O)s3)c2cc1OC	-2.96%
O=C1Nc2ccccc2/C1=C/Nc1ccc(-n2cncn2)cc1	6.54%
C/C(Nc1ccc(S(N)(=O)=O)cc1)=C1/C(=O)Nc2ccccc21	3.02%
CCc1cccc(CC)c1/C=C/c1cncc(C(=O)NC)c1	1.88%
NC(=O)c1cc(-c2ccc(F)cc2)cc(-c2ccncc2)c1N	1.07%
O=C(NCC1CC1)c1ccc(-c2cccc(C(=O)NC3CC3)c2)cc1	0.99%
COc1ccc2ncn(-c3cc(O[C@H](C)c4ccccc4Cl)c(C(N)=O)s3)c2c1	-1.4%
O=C1Nc2ccc(I)cc2C1=Cc1cc(Br)c(O)c(Br)c1	1.95%
Fc1ccc(-c2ncn(CCCN3CCOCC3)c2-c2ccncc2)cc1	-0.26%
COc1ccc2cc(-c3c(-c4ccncc4)nc(-c4ccc([S+](C)[O-])cc4C)n3C)ccc2c1 (stereo not given)	2%
COC(=O)Nc1nc2ccc(Sc3ccc(NC(=O)Nc4cc(C(F)(F)F)ccc4F)cc3)cc2[nH]1	0.92%
CN(C)CCCNc1nccc(-c2c(-c3ccc(F)cc3)nn3cc(C(F)(F)F)ccc23)n1	-2.63%
CCS(=O)(=O)c1ccc(OC)c(Nc2ncc(-c3ccccc3Cl)o2)c1	0.71%
Fc1ccc(-c2c(-c3ccncc3)nc3n2CCS3)cc1	-1.74%
CCN(CC)Cc1ccc(Nc2nccc(-c3cnn4ncccc34)n2)cc1	40%
